The values below come from ChEMBL document CHEMBL1157539, “Thousands of chemical starting points for antimalarial lead identification” (Nature, 2010).

SMILES strings stand for the structures.

In the test the test system is HepG2. As to the kind of experiment: GSK_TCMDC: Percent inhibition of human HepG2 cell line. Test compounds present at 10uM. The format is functional.
`CCOC(=O)c1ccc(NC(=O)Nc2cccc(-c3cccc(-c4nc5cccc(C)c5[nH]4)c3)c2)cc1` displayed an Inhibition of 37%.

As for `O=C(/C=C/c1ccc(Cl)c(Cl)c1)NC1CCN(Cc2cccc(O)c2)CC1.O=C(O)C(F)(F)F`, the Inhibition was determined as 0%.

On to `O=C(/C=C/c1ccc(Cl)c(Cl)c1)NCCCCCN1CCC(NC(=O)Nc2cccc(C(F)(F)F)c2)CC1`, for which the Inhibition turned out to be 61%.

Compound `Cc1ccc(NC(=O)c2ccc3ncccc3c2)cc1OC1CCN(Cc2ccsc2)C1.O=C(O)C(F)(F)F` (stereo not given) showed an Inhibition of 5%.

Compound `O=C(Nc1ccc(Cn2ncc(N3CCCNCC3)c(Cl)c2=O)cc1)Nc1ccc(C(F)(F)F)cc1.O=C(O)C(F)(F)F` returned an Inhibition of 12%.

For `COc1ccc(NC(=O)/C=C/c2ccc(-c3ccccc3)cc2)cc1N1CCN(C)CC1.O=C(O)C(=O)O`, the Inhibition turned out to be 21%.

The compound `Nc1nc(N)c2c(ccc3nn(C4CCCC4)cc32)n1` registered an Inhibition of 44%.

`c1ccc2c(c1)ncc1c3ccccc3[nH]c21` yielded an Inhibition of 0%.

`Cc1cc(-c2cccc3c(C(=O)N4CCc5cc6nccc(N7CCCN(C)CC7)c6cc54)cccc23)cc(C)n1.Cl`: the Inhibition stood at 17%.

Regarding `CC(=O)c1cccc2cc(C(=O)NC3CCC(CCN4CCc5ccc(C#N)cc5C4)CC3)[nH]c12.Cl` (stereo not given), the Inhibition was 12%.

The compound `CC(C)N1CCCN(C(=O)C2CCN(c3ccc(C(=O)N4CCCC4)cn3)CC2)CC1.Cl` registered an Inhibition of 41%.

`COc1cc(C)nc2ccc(NC(=O)Nc3ccccc3[N+](=O)[O-])cc12` registered an Inhibition of 6%.

`Cc1ccc(O)cc1Nc1ccnc2cc(-c3ccccc3)ccc12.Cl`: the Inhibition was found to be 45%.

For the compound `FC(F)(F)c1ccc2[nH]c(-c3cccc(-c4cccc(CNCC5CCCO5)c4)c3)nc2c1.O=C(O)C(F)(F)F` (stereo not given), the Inhibition was 23%.

As for `CCC(C)OC(=O)C1=C(C)NC2=C(C(=O)CC(c3ccc(OC)c(OC)c3)C2)C1c1ccc(O)cc1` (stereo not given), the Inhibition is recorded as 3%.

`O=C1Nc2ccccc2/C1=N/NC(=S)N1CCOCC1`: the Inhibition stood at 51%.

For the compound `CCCCOc1ccc(/C=C/c2ccc(-c3c(C)[nH]c(C)c(Cl)c3=O)s2)cc1`, the Inhibition was determined as 0%.

For the compound `COc1cc(C(C)C)ccc1C1CCN(CCCCNC(=O)c2ccc(NC(=O)c3ccc(Cl)cc3)cc2)CC1.O=C(O)/C=C/C(=O)O`, the Inhibition was found to be 100%.

`N#Cc1cccc(C(=O)Nc2cccc(-c3ccc(CN4CCC(O)CC4)cc3)c2)c1.O=C(O)C(F)(F)F` had an Inhibition of 15%.

Consider `C1=CN(Cc2ccccc2)C=CC1=C1C=Nc2ccccc21`, for which the Inhibition is reported as 8%.

Compound `O=C(Nc1ccc(-c2nc3ccccc3[nH]2)cc1)C1CCCN(C2CCC2)C1` (stereo not given) came in with an Inhibition of 0%.

As to `CN(C)c1ccc(-c2csc(C(=O)NCC3CCN(Cc4ccc(C(C)(C)C)cc4)C3)c2)cc1.O=C(O)C(F)(F)F` (stereo not given), the Inhibition is reported as 29%.

The compound `Cc1ccc(NC(=O)c2cnc(N3CCN(c4ccncc4)CC3)c(Cl)c2)cc1.O=C(O)C(F)(F)F` showed an Inhibition of 25%.

In the case of `CC(=O)Nc1ccc(S(=O)(=O)Nc2c(C)cc(Cc3cnc(N)nc3N)cc2C)cc1`, the Inhibition was 6%.

`CC1CC(NCCCNc2cc(=O)c3ccccc3[nH]2)c2c1cc(Cl)c(Cl)c2Cl` (stereo not given) registered an Inhibition of 1%.

The compound `CN(C)c1ccc(-c2cscc2C(=O)NC2CCCN(Cc3cccnc3)C2)cc1.O=C(O)C(F)(F)F` (stereo not given) returned an Inhibition of 5%.

Turning to `CC1CC1C(=O)NC1CCN(CC2(c3ccccc3)CCCCC2)CC1` (stereo not given), the Inhibition is reported as 0%.

`Cn1nc(-c2ccc(NC(=O)Nc3cc(C(F)(F)F)ccc3F)cc2)c2cnc(NCCc3c[nH]cn3)nc21.O=C(O)C(F)(F)F` registered an Inhibition of 15%.

For `O=C(N[C@@H](Cc1ccccc1)C(=O)NC1CCCCC1)c1ccc(O)c(-c2cccc(C(F)(F)F)c2)c1`, the Inhibition came out at 11%.

In the case of `COc1cccc(C(=O)NCCc2cccc(Cl)c2)c1Oc1ccccc1`, the Inhibition came out at 28%.

`CN(C)CCNC(=O)c1ccc(-c2ccc3c(Nc4ccccc4)c(C(N)=O)cnc3c2)cc1` registered an Inhibition of 9%.

As for `O=C(Nc1ccc(Cl)cc1Cl)NC1CCN(CCCCCNC(=O)C2CC2c2ccc(Cl)c(Cl)c2)CC1` (stereo not given), the Inhibition is given as 67%.

`COc1ccccc1C1CCN(CCCCNC(=O)c2ccc(NC(=O)c3ccc(Cl)cc3)cc2)CC1` returned an Inhibition of 21%.

Consider `CCCc1cc(Cc2cnc(N)nc2N)cc(CCC)c1OC.Cl`, for which the Inhibition turned out to be 18%.

In turn, `COc1ccc(-c2c(C(F)(F)F)nn(C)c2NC(=O)Nc2ccc(F)cc2F)cc1` displayed an Inhibition of 8%.

`N#Cc1ccc(C=Cc2nccc3c2[nH]c2ccccc23)cc1` yielded an Inhibition of 33%.

Turning to `Nc1nc(N)c2c(ccc3c2ccn3Cc2ccccn2)n1`, the Inhibition came out at 66%.

Consider `CCC(=O)Nc1ccc(C(O)CN2CCC3(C=Cc4ccccc4O3)CC2)cc1` (stereo not given), for which the Inhibition was 48%.

As to `O=C(Nc1cccc(F)c1)NC1CCN(c2ccnc3cc(Cl)ccc23)C1.O=C(O)C(F)(F)F` (stereo not given), the Inhibition is reported as 13%.

The compound `COc1ccc(CN(C)CC(O)COc2ccc(NC(=O)c3cccc4c(=O)c5cccc(OC)c5[nH]c34)cc2)cc1OC` (stereo not given) showed an Inhibition of 72%.

As a reminder, the Inhibition is how much of the control response was suppressed.
